# In all, about 94,000 compounds went through this assay and about 6,200 (6.6%) were called active. Where a call stands in place of a potency, no number is given. Not shown: some 31% with an inconclusive outcome. The call rests on the fitted dose curve; in most records, active means well fitted inhibition curve with a large enough effect; inconclusive means small, poorly fitted or top-dose-only effect; inactive means flat fitted curve, though single readings scatter. The full list was thinned out, with actives kept by preference.
# Experiment: Cytotoxic Profiling in HEK 293 Cell Line of Diverse Libraries Using Quantitative High-Throughput Screening; further: nearly all actives have a fitted effect of over 60% in size
# Conditions: HEK 293 viability, ATP luminescence (CellTiter-Glo), 48-72 h; series mostly up to 115 µM
# Summary of the method: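 Cytotoxicity was scored by loss of ATP-coupled luminescence (CellTiter-Glo) in HEK 293 cells. Compound treatment ran 48 or 72 hr at 37 degree Celsius, 5% CO2, 95% humidity.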
# Potency means the concentration at half of the fitted maximal effect.
row,Structure (SMILES),Potency
1,O=C(NCC1CC1)c1cn(C2CN(C(=O)Nc3ccccc3)C2)nn1,inactive
2,COCCNC(=O)CC[C@]12CC[C@](C)(O)C[C@H]1C(C)(C)C[C@@H]2NC(=O)c1ccco1,inactive
3,Fc1ccc(CN2CC(Oc3ccc(F)cc3F)C2)cc1,inactive
4,CCNC(=O)O[C@@H]1CO[C@H]2[C@@H]1OC[C@@H]2NC(=S)Nc1cccc2ccccc12,70.8 µM (active)
5,Cc1cnc(C)n1CCN,inactive
6,COc1ccc2nc(C[C@@H]3C[C@@H](C(C)C)[C@H](CNC(=O)CC(C)(C)CC(=O)O)C=C3C)[nH]c2c1,inactive
7,COc1ccc2nc([C@H]3CCN(Cc4ccc(NC(C)=O)cc4)C3)[nH]c2c1,inactive
8,Cc1cnc(C2CC2)n1C1CCN(C(=O)C(C)C)CC1,inactive
9,O=C(COc1ccc(NC(=O)C2CC2)cn1)NCc1ccc(F)cc1F,inactive
10,CC(=O)N1CCC(C2CCN(C(=O)CCCc3nc4ccccc4[nH]3)C2)CC1 (stereo not drawn),inactive
11,COc1ccc(-c2nc3c(c(=O)[nH]2)CCN(C(=O)Cc2ccc(OC)c(Cl)c2)C3)cc1,inactive
12,N#Cc1cccc(NC(=O)O[C@@H]2CO[C@H]3[C@@H]2OC[C@@H]3Nc2nccc(-c3ccccc3)n2)c1,22.4 µM (active)
13,Cn1c([C@H]2CCN(C3CCOCC3)C2)nc2ccccc21,inactive
14,O=C(NCCCc1ccccc1)c1n[nH]c2c1CN(C(=O)C1CC1)CC2,11.2 µM (active)
15,CN1C(=O)c2cccn2CC1C(=O)Nc1ccc(F)cc1F (stereo not drawn),inactive
16,Cc1ccc(NC(=O)N2CC[C@H]3C(=O)NCCCCCN(Cc4cccnc4)[C@@H]3C2)cc1C,inactive
17,Cn1ncc2c(C(=O)NCc3ccc(F)cc3)cc(-c3cccc(C(F)(F)F)c3)nc21,inactive
18,COc1ccc(Cn2c(CN(C)S(C)(=O)=O)n[nH]c2=O)cc1,inactive
19,Cc1cc(C(=O)N2CCCC(Cc3noc(-c4cccnc4)n3)C2)nn1C (stereo not drawn),inactive
20,Cc1nnc2n1C(C)CN(C(=O)CCCc1nc(-c3ccncc3)no1)C2 (stereo not drawn),inactive
21,COc1ccc(-c2nc(CN3CCOC(CN)C3)c(C)o2)c2ccccc12 (stereo not drawn),31.6 µM (active)
22,CN1C(=O)CCC2(CNC(=O)C3CCC3)CCC=C12 (stereo not drawn),inactive
23,CN(CCNC(=O)C1CCCN(S(C)(=O)=O)CCC(=O)NCC1)C1CCCCC1 (stereo not drawn),inactive
24,O=C(c1ccc(F)cc1)N1CCC2(CC1)CC(OCC1CC1)CCO2 (stereo not drawn),inactive
25,COc1ccc(NC(=O)N2C[C@@H](F)C[C@H]2C(=O)N2CCCCC2)c(C)c1,inactive

row,Structure (SMILES),Potency
1,O=C(NCC1CC1)c1cn(C2CN(C(=O)NCCc3ccccc3)C2)nn1,inactive
2,COC(=O)c1c(NC(=O)c2ccccc2)c2cc(NC(C)C)cnc2n1CC1CCCO1 (stereo not drawn),inactive
3,COC(=O)N1CCN(C(=O)c2cccc(-c3ccccc3OC)c2)CC1,63.1 µM (active)
4,O=C(c1ccccc1F)N1CCC2(CC1)C(=O)Nc1ccccc12,inactive
5,c1cncc(-c2cnc([C@@H]3COCCN3Cc3cnc4ccccc4c3)[nH]2)c1,inactive
6,CO[C@H]1CN(C(C)C)[C@H]1C1CCN(C(=O)NCCc2ccccc2)CC1,inactive
7,Cn1nc(-c2nncn2CC2CC2)c2c1CCN(C(=O)CC1CCCC1)C2,inactive
8,CCN(CC)C(=O)N1CCCC(c2nc(CCOCC3CCOCC3)no2)C1 (stereo not drawn),inactive
9,Cc1cc2nc3n(c(=O)c2n1CC(=O)Nc1ccc(Br)cc1)CCCC3,inactive
10,CN(C)c1ccc(CNCC2(COc3ccc(S(C)(=O)=O)cc3)C[C@@H](O)[C@@H](O)C2)cc1 (stereo partly drawn),inactive
11,COc1ccc(C(=O)N2CCCC(C(=O)N3CCCC(c4nc5ccncc5[nH]4)C3)C2)cc1 (stereo not drawn),inactive
12,O=C(c1cccnc1)N1CCC(Nc2cccnc2)C1 (stereo not drawn),inactive
13,O=C1CN(Cc2ccc(-c3ccccc3)cc2)CCN1c1cc(Cl)ncn1,31.6 µM (active)
14,COc1ccc2cc(-c3[nH]ncc3CN3CCN(c4cccc(C)n4)CC3)ccc2c1,20 µM (active)
15,CCc1cccc(NC(=O)C2(C)CCCCC(=O)N2)c1 (stereo not drawn),inactive
16,O=C(c1cccc(F)c1)N1CCC(CCOc2ccc(F)cc2)C1 (stereo not drawn),44.7 µM (active)
17,Cc1cc(C)n(CC(=O)N2CCC3(CC2)NCCc2c3[nH]c3ccccc23)n1,inactive
18,CC(C)CN1CCOC[C@H](Oc2ccc(S(C)(=O)=O)cc2)C1,inactive
19,COCCOCC(=O)N1CCC2(CC1)c1[nH]c3ccc(OC)cc3c1CCN2C,inactive
20,Cc1nnc([C@H]2CCN(Cc3ccc(F)cc3)C2)o1,inactive
21,Cc1cccc(S(=O)(=O)N2CCC(n3cnnc3C(C)C)CC2)c1,inactive
22,COc1ccc(CNC(=O)c2cc3n(n2)CC(c2ccc4c(c2)OCO4)OC3)c(OC)c1 (stereo not drawn),35.5 µM (active)
23,CNc1nc(N2CC[C@H](N3CCN(C)CC3)[C@H](CCC(=O)O)C2)ncc1F,inactive
24,Cc1cccc(N2Cc3c(NCCCOC(C)C)ncnc3N(C)CC2=O)c1,inactive
25,Cc1cccc(-c2noc([C@@H]3Cc4nc[nH]c4CN3C(=O)CCC(=O)O)n2)c1,inactive

row,Structure (SMILES),Potency
1,CCn1cc(S(=O)(=O)N2C[C@@H](Oc3ccccc3)C[C@@H]2C(=O)N2CCOCC2)cn1,inactive
2,COc1ccccc1N1CCN([C@@H]2[C@H](O)[C@H](CO)O[C@@H]2CNC(=O)c2ccc(F)c(Cl)c2)CC1,inactive
3,COc1cccc(NC(=O)NC[C@H]2O[C@@H](CO)[C@@H](O)[C@H]2N(C)CCN(C)C)c1,inactive
4,COc1ccc(-c2nc3ccncc3[nH]2)cc1,20 µM (active)
5,COc1ccc(-c2cc(N3CCN(C(=O)c4ccncc4)CC3)n[nH]2)cc1,inactive
6,CN(Cc1ccc(OC(F)(F)F)cc1)Cc1ccc(-c2ccccc2)cc1,inactive
7,COc1ccccc1-n1c(=O)c(C(=O)N2CCN([S+](=O)([O-])c3cccs3)CC2)nc2cccnc21,inactive
8,CCN1C(=O)COC[C@@H]1C(O)c1ccc(NC(=O)Cc2ccc(OC)cc2)cc1 (stereo partly drawn),inactive
9,O=C1NCc2ccccc2CC12CCCCN2Cc1cccc(F)c1F (stereo not drawn),50.1 µM (active)
10,CC(C)N1Cc2cc(C(=O)Nc3cccc4c3CCCC4)sc2C1,28.2 µM (active)
11,CN1C[C@@H](NC(=O)c2ccc(C#N)cc2)C[C@H]1c1nc(-c2ccc(OC(F)(F)F)cc2)no1,22.4 µM (active)
12,CC1(c2noc(C3CCOCC3)n2)CCN(Cc2c(F)cccc2Cl)CC1,inactive
13,COc1cc(CN2CCC3(CC2)CC(O)CCO3)ccc1F (stereo not drawn),inactive
14,Cc1c(C(=O)N2CCn3nc(CO)cc3C2)cnc2cc(=O)[nH]n12,inactive
15,O=c1[nH]c(-c2ccncc2)nc2c1CCN(S(=O)(=O)N1CCCC1)C2,inactive
16,COc1ccccc1-c1onc(C)c1C(=O)NCCC(c1ccccc1)c1ccccc1,25.1 µM (active)
17,CCOC(=O)C1(Cc2ccc(F)cc2F)CCCN(Cc2cccc(OC)c2O)C1 (stereo not drawn),39.8 µM (active)
18,NC(=O)[C@H](CCC(=O)O)NC(=O)[C@@]1(O)C[C@@H](O)[C@H](O)[C@@H](NS(=O)(=O)c2cccc(C(F)(F)F)c2)C1,inactive
19,CC(C)C(=O)N1CC(n2cc(COc3ccc(F)cc3)nn2)C1,inactive
20,Cc1nc(-c2cn(C3CCCN(C(=O)c4cc(F)ccc4F)C3)nn2)no1 (stereo not drawn),inactive
21,COc1cccc(N2CCN(C(=O)C3(c4ccc(NC(C)=O)cc4)CCC3)CC2)c1,inactive
22,O=C(Cc1ccc(F)cc1)NC1CCN(c2cc(-c3ccc(Cl)cc3)[nH]n2)CC1,inactive
23,CC1=C[C@@H](CNC2CC2)[C@H](C(C)C)C[C@H]1Cc1nnc(-c2ccc(C)cc2)o1,50.1 µM (active)
24,Cc1cccc(OCC(=O)N2CCC[C@H]2c2nc(-c3ccccc3)no2)c1,inactive
25,CCOc1ccccc1C(=O)N1CCC(Oc2ncccc2C(=O)N(C)C)C1 (stereo not drawn),inactive

row,Structure (SMILES),Potency
1,O=C(NCC1CCN(c2cc(-c3ccc(Cl)cc3)[nH]n2)CC1)c1ccc(=O)[nH]c1,inactive
2,COc1ccc(CNC(=O)NCC(=O)N2CCCCCCNC(=O)CC2c2ccccc2)cc1 (stereo not drawn),inactive
3,CCNC(=O)N1CCC(n2c(C)cnc2C2CCC2)CC1,inactive
4,CN(C)C(=O)c1cc(-c2cccc(C(F)(F)F)c2)c2nncn2n1,inactive
5,COc1cccc(CC(=O)NCCC2CCN(C(=O)Nc3ccc(C)cc3)CC2)c1,inactive
6,COc1ccc(-c2ccc3ncn(Cc4ccccc4)c(=O)c3n2)cc1OC,inactive
7,Cn1cc(CN2CCOC[C@H](Oc3ccc(S(C)(=O)=O)cc3)C2)c2ccccc21,50.1 µM (active)
8,O=C(c1ccoc1)N1CCOc2ccc(CN3CCc4ccccc4C3)cc2C1,39.8 µM (active)
9,CC(C)C(=O)Nc1ccc(C2(C(=O)NCCN3CCCCC3)CCCCC2)cc1,inactive
10,COCCc1noc(CC2CCOC3(CCN(C(=O)Nc4ccc5c(c4)OCCO5)CC3)C2)n1 (stereo not drawn),inactive
11,O=C1CN(C(=O)c2ccc(-n3cccn3)cc2)CC(OCc2ccccc2)CN1Cc1cccnc1 (stereo not drawn),inactive
12,O=C(C1CCN(Cc2ccccc2-c2ccccc2F)CC1)N1CCC(c2ccccc2)CC1,25.1 µM (active)
13,COc1cccc(CN2CC(O)CN(S(C)(=O)=O)CC2=O)c1OC (stereo not drawn),inactive
14,COc1ccccc1-c1cc(C(=O)NCc2cnn(C)c2)c2c(c1)N(C)CCO2,inactive
15,COc1ccc(C(=O)NCc2nnc3ccc(-c4ccccc4)nn23)c(OC)n1,inactive
16,CCN1CCCCC12Cc1ccccc1CN(S(C)(=O)=O)C2 (stereo not drawn),inactive
17,O=C1CC(c2nc(-c3ccc4nc[nH]c4c3)no2)CN1Cc1ccncc1 (stereo not drawn),inactive
18,Cc1nn2c(c1-c1ccccc1-c1ccccc1)N(CC1CC1)CCC2,2.82 µM (active)
19,COc1ccccc1C(=O)N1CCC(n2cnnc2C2CC2)CC1,inactive
20,Cc1ncsc1C(=O)N1CCC2(CC1)OC(=O)N(Cc1ncccn1)C2(C)c1ccccc1 (stereo not drawn),inactive
21,CCCCN1C(=O)[C@@H]2C[C@@H](O)CN2C2(CN(CC(C)C)C2)C1=O,inactive
22,COc1ccc(CCNC(=O)c2nnn3cc(-c4ccccc4)[nH]c(=O)c23)cc1OC,inactive
23,Cn1ccnc1CN1CCCC(CCC(=O)Nc2ccccc2F)C1 (stereo not drawn),inactive
